{
  "source": "PubChem BioAssay AID818",
  "about": "(SRMLSC, 2007)",
  "note": "Hit rate of the full screen: of about 140,000 compounds, about 2,100 (1.5%) were called active.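 Rule for the calls: active = viability at or under a set limit, the compound median less 4 SD (cut at about 6% in these data); inactive = the rest.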 What follows is part of a selection rich in actives, with near analogues and random picks from the rest.",
  "data": [
    {"assay": "primary screen for growth suppressors in beta-catenin knockout HCT116 cells (colon tumor, human) (AID 818);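 note: 0% = Hyamine 1622 control at 20 µM and 100% = untreated cell control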", "details": "CellTiter-Glo, 60 h, at 10 µM, stronger effect = lower value", "values": [
      {"smiles": "Cc1ccn(CC(=O)N2N=C(C(F)F)CC2(O)C(F)F)n1", "note": "(centres undefined)", "viability": "101% (inactive)"},
      {"smiles": "Cc1cccc(N2CCN(C(=O)c3cnn4c(C(F)F)cc(-c5ccccc5)nc34)CC2)c1C", "viability": "2.3% (active)"},
      {"smiles": "C/C(=N\\NC(=O)c1cc2c(s1)CCC(C)C2)c1cccnc1", "note": "(centres undefined)", "viability": "66.6% (inactive)"},
      {"smiles": "C=CCn1c(CCNC(=O)c2cccs2)n[nH]c1=S", "viability": "99.3% (inactive)"},
      {"smiles": "O=C(NC(Nc1nc2ccc([N+](=O)[O-])cc2s1)(C(F)(F)F)C(F)(F)F)c1ccccc1", "viability": "1.34% (active)"},
      {"smiles": "Cc1cc(NC(=O)CCC(=O)N(c2ccccc2)C(C(=O)NC2CCCC2)c2ccncc2)no1", "note": "(centres undefined)", "viability": "80% (inactive)"},
      {"smiles": "OC(CNCC1CCCO1)Cn1c2ccc(Br)cc2c2cc(Br)ccc21", "note": "(centres undefined)", "viability": "1.48% (active)"},
      {"smiles": "O=C(O)c1cccc(S(=O)(=O)Nc2ccc(O)cc2Sc2nc3ccccc3s2)c1", "viability": "91.9% (inactive)"},
      {"smiles": "CN(C)S(=O)(=O)c1ccc(N2CCCC2=O)c([N+](=O)[O-])c1", "viability": "83% (inactive)"},
      {"smiles": "CN1CCN(CC(=O)Nc2sc3c(c2C#N)CCC(C(C)(C)C)C3)CC1", "note": "(centres undefined)", "viability": "3.32% (active)"},
      {"smiles": "Cc1cc(NC(=O)/C=C/C(=O)N(c2ccccc2C)C(C(=O)NC2CCCC2)c2ccc(F)cc2)no1", "note": "(centres undefined)", "viability": "5.76% (active)"},
      {"smiles": "CC(C)(C)c1ccc(C(=O)NCCn2c(N)c(C#N)c3nc4ccccc4nc32)cc1", "viability": "66.5% (inactive)"},
      {"smiles": "COCCn1c(SCC(=O)Nc2ccc3c(c2)CCC3)nc2ccccc2c1=O", "viability": "81.5% (inactive)"},
      {"smiles": "O=C(/C=C/NCc1ccc(F)cc1)c1ccccc1", "viability": "87.5% (inactive)"},
      {"smiles": "C/C(=N\\NC(=O)Cc1ccc(Cl)cc1)c1ccccn1", "viability": "4.96% (active)"},
      {"smiles": "COc1ccc(NC(=S)NCc2cccs2)c(OC)c1", "viability": "96% (inactive)"},
      {"smiles": "O=C(Nc1cn(-c2ccccc2)nc1-c1ccccc1)c1ccccc1", "viability": "82% (inactive)"},
      {"smiles": "Cc1cc(Nc2ccccc2)nc(N)n1", "viability": "93.5% (inactive)"},
      {"smiles": "Cc1cccc(N2C(=O)SC(SC(=Nc3ccccc3)Nc3ccccc3)C2=O)c1", "note": "(centres undefined)", "viability": "82.6% (inactive)"},
      {"smiles": "Cc1nc(N2CCCC2C(=O)O)c2oc3ccccc3c2n1", "note": "(centres undefined)", "viability": "95.6% (inactive)"},
      {"smiles": "COc1cccc(/C=N/NC(=O)CNC(=O)c2ccc(S(=O)(=O)N3CCOCC3)cc2)c1OC", "viability": "90.8% (inactive)"},
      {"smiles": "CCOC(=O)c1ccccc1NS(=O)(=O)c1ccc(OC)cc1", "viability": "17.6% (inactive)"},
      {"smiles": "CC1=C(C)CC(C(=O)NNC(=O)c2csc3c2CCC(C(C)(C)C)C3)C(C(=O)O)C1", "note": "(centres undefined)", "viability": "95.9% (inactive)"},
      {"smiles": "Cc1cccc(OCC(=O)NC(=S)Nc2ccccc2N2CCOCC2)c1", "viability": "98.4% (inactive)"},
      {"smiles": "N#C/C(=C(/O)COC(=O)COc1ccc(Cl)cc1)c1nc2ccccc2[nH]1", "viability": "5.63% (active)"},
      {"smiles": "COc1ccc(NC(C(=O)Nc2cccc(C(C)=O)c2)c2ccccc2)cc1", "note": "(centres undefined)", "viability": "84.6% (inactive)"},
      {"smiles": "Cc1cc(C(=O)NNC(=S)NC(C)c2ccccc2)cs1", "note": "(centres undefined)", "viability": "88.5% (inactive)"},
      {"smiles": "Cc1nc(-c2ccc(NC(=O)c3cccs3)cc2)cs1", "viability": "67% (inactive)"},
      {"smiles": "COc1ccccc1N1CCN(C(=O)CN(Cc2ccc(Cl)cc2)S(C)(=O)=O)CC1", "viability": "68.4% (inactive)"},
      {"smiles": "Nc1c(C(=O)NCc2ccccc2)nnn1Cc1cccc(Cl)c1", "viability": "25.6% (inactive)"},
      {"smiles": "COc1cccc(NC(=S)NCc2ccco2)c1", "viability": "96.7% (inactive)"},
      {"smiles": "CCCN1C(=O)C(Cc2nc3ccccc3c(=O)n2-c2ccccc2)c2cc(C)ccc21", "note": "(centres undefined)", "viability": "74.7% (inactive)"},
      {"smiles": "Cc1cc2c(c(=O)n1Cc1ccco1)C(c1ccccc1)C(C#N)=C(N)O2", "note": "(centres undefined)", "viability": "105% (inactive)"},
      {"smiles": "COc1ccc(/C=C(/CC(=O)Nc2ccc(C)cc2)c2nc3ccccc3s2)cc1", "viability": "73% (inactive)"},
      {"smiles": "CCC(C)(NC(=O)c1ccccn1)C(=O)NC1CCCCC1", "note": "(centres undefined)", "viability": "89.8% (inactive)"},
      {"smiles": "COc1ccc(NS(=O)(=O)c2ccc(NC(=S)NC(=O)/C=C/c3ccc(C)cc3)cc2)nn1", "viability": "84.3% (inactive)"},
      {"smiles": "CSc1ccc(/C=N/NC(=O)c2cccc(Cl)c2)cc1", "viability": "84.1% (inactive)"},
      {"smiles": "S=C(Nc1cccc(Cl)c1)Nc1ccc2cn[nH]c2c1", "viability": "77.5% (inactive)"},
      {"smiles": "COc1cccc(CNCCc2c[nH]c3ccccc23)c1OCc1ccccc1F", "viability": "0.88% (active)"},
      {"smiles": "Cc1cc(C)c2nc(SCCC#N)nc(C)c2c1", "viability": "109% (inactive)"},
      {"smiles": "CC(=O)CCC(=O)c1ccc2ccccc2c1", "viability": "99.5% (inactive)"},
      {"smiles": "CCCCN(CC)C(=O)c1ccccc1Oc1ccccc1", "viability": "85.8% (inactive)"},
      {"smiles": "O=C(NCCOCc1ccc(Cl)cc1)c1ncn[nH]1", "viability": "93% (inactive)"},
      {"smiles": "N#Cc1cccc(NC(=O)COC(=O)c2ccccc2C(=O)c2ccc(Cl)c([N+](=O)[O-])c2)c1", "viability": "3.2% (active)"},
      {"smiles": "N#Cc1c(N)n(CCOC(=O)c2ccc(Cl)cc2)c2nc3ccccc3nc12", "viability": "84.2% (inactive)"},
      {"smiles": "COc1ccc(Nc2cc(C)nc(-n3nc(C)cc3C)n2)cc1", "viability": "15.2% (inactive)"},
      {"smiles": "CCOc1ccc(C(=O)Nc2cccc(SC)c2)cc1", "viability": "86.8% (inactive)"},
      {"smiles": "CSc1nc(N)c(C#N)c(-c2ccccc2Cl)c1C#N", "viability": "89.2% (inactive)"},
      {"smiles": "COc1ccc(NS(=O)(=O)c2cc(NC(=O)/C=C/c3cc(OC)c(OC)c(OC)c3)ccc2N2CCCCC2)cc1", "viability": "89.5% (inactive)"},
      {"smiles": "Cc1nc2c(C(=O)NCc3cccs3)cnn2c(C)c1Cc1ccc(F)cc1", "viability": "83.5% (inactive)"},
      {"smiles": "CC1Cc2ccccc2N1C(=O)CSc1nnc(-c2ccc(S(=O)(=O)N3CCCC3)cc2)n1C", "note": "(centres undefined)", "viability": "81% (inactive)"},
      {"smiles": "CCNS(=O)(=O)c1ccc(NC(=O)c2cncc(Br)c2)cc1", "viability": "97.6% (inactive)"},
      {"smiles": "N=c1c2c(-c3ccccc3)c(-c3ccccc3)n(Cc3ccccc3)c2ncn1CCCO", "viability": "1.54% (active)"},
      {"smiles": "O=C(CSc1nc2ccccc2[nH]1)c1cccs1", "viability": "78.2% (inactive)"},
      {"smiles": "Cc1nc(-c2ccccc2)sc1C(=O)/C=C/c1ccccc1", "viability": "4.4% (active)"},
      {"smiles": "O=C(c1ccc(CSc2ccccc2)cc1)N1CCCCCC1", "viability": "65.2% (inactive)"},
      {"smiles": "Cc1cccc(NC(=O)NC(=S)NC(=O)c2ccccc2)c1", "viability": "102% (inactive)"},
      {"smiles": "CC(=O)N1CCN(c2cccc(C)c2C)CC1", "viability": "99.9% (inactive)"},
      {"smiles": "Cc1ccc2c(CC(=O)NCc3cccs3)coc2c1", "viability": "102% (inactive)"}
    ]}
  ]
}
